Experimental findings from PubChem BioAssay (NCI) are described below.

This is part of a sample that, as a whole, favours compounds with a hit. Of some 79,000 tested, about 15% had one in any assay. A number with no mark means an inactive call. The source made the active and inactive calls. No stated cut-off is given here; in the data, active means growth inhibition above about 70%; inactive means the rest.

Experiment [1] is described as follows: NCI Yeast Anticancer Drug Screen. Data for the rad50 strain (AID 155).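 Further: 0% = growth of vehicle-only cultures of the same strain.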 The conditions noted are these: S. cerevisiae rad50 strain growth inhibition, hits give high values. In a few lines:
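Growth of the mutant yeast was measured after compound exposure and referenced to vehicle-treated cultures.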

A short description of experiment [2]: NCI Yeast Anticancer Drug Screen. Data for the mec2-1 strain (AID 157). The conditions noted are these: S. cerevisiae mec2-1 strain, hits give high values. Summed up: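 Compounds were applied to mec2-1 yeast cells. Their growth was then compared with that of vehicle-treated cultures to give growth inhibition.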
Experiment [3] can be described thus: NCI Yeast Anticancer Drug Screen. Data for the sgs1 mgt1 strain (AID 161).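 Further: 0% = growth of cultures given vehicle only.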 The conditions noted are these: S. cerevisiae sgs1 mgt1 strain, hits give high values. In a few lines: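 Percent growth inhibition was derived by comparing compound-exposed mutant yeast with vehicle-exposed cultures. The strain carries alterations in DNA damage repair.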
Experiment [4] can be described thus: NCI Yeast Anticancer Drug Screen. Data for the cln2 rad14 strain (AID 165).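 Further: 0% = growth equal to vehicle treated cultures.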 The following applies: S. cerevisiae cln2 rad14 strain, hits give high values. Summed up: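 Strain: cln2 rad14 yeast, altered in cell cycle control and DNA damage repair. Read-out: growth inhibition vs vehicle.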
Experiment [5] can be described thus: NCI Yeast Anticancer Drug Screen. Data for the bub3 strain (AID 167). The following applies: S. cerevisiae bub3 mutant strain, hits give high values. In a few lines:
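Whole-cell yeast assay. The mutant strain was incubated with compounds, and growth inhibition was determined by comparison with vehicle-treated cells.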

The nature of experiment [6]: NCI Yeast Anticancer Drug Screen. Data for the mlh1 rad18 strain (AID 175). The conditions noted are these: S. cerevisiae mlh1 rad18 strain growth inhibition, hits give high values. Summed up: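 A repair-deficient yeast strain is exposed to test compound, and growth is scored relative to vehicle-treated controls.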
Where [7] appears, read: at 5.0 µM (retest, dose inferred, filed as 0.5).
Where [8] appears, read: at 50.0 µM (retest, dose inferred, filed as 5.0).

As to `CCCCCCCCCCCCCCOS(=O)(=O)O`, the growth inhibition in experiment [1] (setting [7]) was 26%; in experiment [1] (setting [8]), 99% (active); in experiment [1] (at 50.0 µM), 99.5% (active); in experiment [2] (setting [7]), -27%; in experiment [2] (setting [8]) it was 73% (active); in experiment [2] (at 50.0 µM), 99.7% (active). For the same compound, the growth inhibition in experiment [3] (setting [7]) was -1%; in experiment [3] (setting [8]), 100% (active); in experiment [3] (at 50.0 µM) it was 99.6% (active); in experiment [4] (setting [7]), 8%; in experiment [4] (setting [8]) it was 61%; in experiment [4] (at 50.0 µM), 99.6% (active). The growth inhibition in experiment [5] (setting [7]) is -9%; in experiment [5] (setting [8]), 35%; in experiment [5] (at 50.0 µM), 99.7% (active); in experiment [6] (setting [7]), 12%; in experiment [6] (setting [8]), 98% (active); in experiment [6] (at 50.0 µM) it was 99.5% (active).
For `Oc1c(Cl)cc(Cl)cc1Br`, the growth inhibition in experiment [1] (setting [7]) is -4%; in experiment [1] (setting [8]), 83% (active); in experiment [1] (at 50.0 µM) it was 90.2% (active); in experiment [2] (setting [7]), 5%; in experiment [2] (setting [8]), 96% (active); in experiment [2] (at 50.0 µM), 97.4% (active). Further, the growth inhibition is 3% in experiment [3] (setting [7]); 72% (active) in experiment [3] (setting [8]); 96.7% (active) in experiment [3] (at 50.0 µM); 0% in experiment [4] (setting [7]); 91% (active) in experiment [4] (setting [8]); 54.5% in experiment [4] (at 50.0 µM). The growth inhibition in experiment [5] (setting [7]) was -7%; in experiment [5] (setting [8]), 78% (active); in experiment [5] (at 50.0 µM) it was 84.7% (active); in experiment [6] (setting [7]), -2%; in experiment [6] (setting [8]), 91% (active); in experiment [6] (at 50.0 µM), 88.1% (active).
As for `Cc1ccc(C)c2[nH]c(-c3ccccc3)cc12`, the growth inhibition was -1% in experiment [1] (setting [7]); 99% (active) in experiment [1] (setting [8]); 99.3% (active) in experiment [1] (at 50.0 µM); -37% in experiment [2] (setting [7]); 99% (active) in experiment [2] (setting [8]); 99.2% (active) in experiment [2] (at 50.0 µM). Also, the growth inhibition in experiment [3] (setting [7]) was 0%; in experiment [3] (setting [8]) it was 99% (active); in experiment [3] (at 50.0 µM), 99.3% (active); in experiment [4] (setting [7]) it was 0%; in experiment [4] (setting [8]), 99% (active); in experiment [4] (at 50.0 µM), 99.1% (active). Besides, the growth inhibition in experiment [5] (setting [7]) is -5%; in experiment [5] (setting [8]) it was 99% (active); in experiment [5] (at 50.0 µM), 99.2% (active); in experiment [6] (setting [7]) it was -1%; in experiment [6] (setting [8]) it was 99% (active); in experiment [6] (at 50.0 µM) it was 99.2% (active).
For `CCCCCCCCCCCCn1cnc2ncnc(Cl)c21`, the growth inhibition in experiment [1] (setting [7]) was 6%; in experiment [1] (setting [8]), 48%; in experiment [1] (at 50.0 µM) it was 98.2% (active); in experiment [2] (setting [7]), 7%; in experiment [2] (setting [8]), 54%; in experiment [2] (at 50.0 µM), 99% (active). Also, the growth inhibition in experiment [3] (setting [7]) was 11%; in experiment [3] (setting [8]) it was 68%; in experiment [3] (at 50.0 µM), 98.7% (active); in experiment [4] (setting [7]), 2%; in experiment [4] (setting [8]) it was 28%; in experiment [4] (at 50.0 µM) it was 98.4% (active). The growth inhibition in experiment [5] (setting [7]) was -4%; in experiment [5] (setting [8]), 41%; in experiment [5] (at 50.0 µM), 98.8% (active); in experiment [6] (setting [7]), 6%; in experiment [6] (setting [8]) it was 63%; in experiment [6] (at 50.0 µM) it was 98.6% (active).
As for `COc1cc(C(=O)C=[N+]=[N-])c([N+](=O)[O-])c(OC)c1OC`, the growth inhibition in experiment [1] (setting [7]) was 12%; in experiment [1] (setting [8]) it was 77% (active); in experiment [1] (at 50.0 µM), 63.2%; in experiment [2] (setting [7]), 22%; in experiment [2] (setting [8]) it was 91% (active); in experiment [2] (at 50.0 µM), 90.8% (active). For the same compound, the growth inhibition in experiment [3] (setting [7]) is 19%; in experiment [3] (setting [8]), 92% (active); in experiment [3] (at 50.0 µM), 91.8% (active); in experiment [4] (setting [7]), 11%; in experiment [4] (setting [8]) it was 51%; in experiment [4] (at 50.0 µM) it was 41.9%. In addition, the growth inhibition in experiment [5] (setting [7]) was 9%; in experiment [5] (setting [8]), 67%; in experiment [5] (at 50.0 µM) it was 93.2% (active); in experiment [6] (setting [7]) it was 8%; in experiment [6] (setting [8]) it was 89% (active); in experiment [6] (at 50.0 µM) it was 94.4% (active).
For the compound `CC1=NC(c2ccccc2)(C2(c3ccccc3)C(c3ccccc3)=C2c2ccccc2)C(=O)O1` (configuration not stated), the growth inhibition in experiment [1] (setting [7]) is 21%; in experiment [1] (setting [8]), 21%; in experiment [1] (at 50.0 µM), 86% (active); in experiment [2] (setting [7]), 25%; in experiment [2] (setting [8]), 25%; in experiment [2] (at 50.0 µM), 88.8% (active). For the same compound, the growth inhibition in experiment [3] (setting [7]) is 28%; in experiment [3] (setting [8]), 28%; in experiment [3] (at 50.0 µM), 86.9% (active); in experiment [4] (setting [7]), 23%; in experiment [4] (setting [8]), 23%; in experiment [4] (at 50.0 µM), 89% (active). For the same compound, the growth inhibition in experiment [5] (setting [7]) was 11%; in experiment [5] (setting [8]), 11%; in experiment [5] (at 50.0 µM), 34.9%; in experiment [6] (setting [7]), 27%; in experiment [6] (setting [8]) it was 27%; in experiment [6] (at 50.0 µM) it was 86.6% (active).
Turning to `S=c1sc2ccccc2n1CNc1ccccc1`, the growth inhibition in experiment [1] (setting [7]) was -2%; in experiment [1] (setting [8]) it was 14%; in experiment [1] (at 50.0 µM), 64.9%; in experiment [2] (setting [7]), 0%; in experiment [2] (setting [8]), 7%; in experiment [2] (at 50.0 µM), 68.1%. Moreover, the growth inhibition was 2% in experiment [3] (setting [7]); 53% in experiment [3] (setting [8]); 72.2% (active) in experiment [3] (at 50.0 µM); -5% in experiment [4] (setting [7]); -10% in experiment [4] (setting [8]); -40.6% in experiment [4] (at 50.0 µM). Moreover, the growth inhibition in experiment [5] (setting [7]) is -1%; in experiment [5] (setting [8]) it was 18%; in experiment [5] (at 50.0 µM), 74.3% (active); in experiment [6] (setting [7]) it was 5%; in experiment [6] (setting [8]), -11%; in experiment [6] (at 50.0 µM), 69.3%.
With `COc1ccc(C2SCC(=O)N2c2ccc(-c3ccc(-n4c(-c5ccccc5)nc5ccccc5c4=O)cc3)cc2)cc1` (configuration not stated), the growth inhibition in experiment [1] (setting [7]) was 0%; in experiment [1] (setting [8]), 33%; in experiment [1] (at 50.0 µM), 21.6%; in experiment [2] (setting [7]) it was 1%; in experiment [2] (setting [8]), 28%; in experiment [2] (at 50.0 µM), 34.1%. The growth inhibition in experiment [3] (setting [7]) was 7%; in experiment [3] (setting [8]), 57%; in experiment [3] (at 50.0 µM) it was 57.4%; in experiment [4] (setting [7]) it was 42%; in experiment [4] (setting [8]) it was 41%; in experiment [4] (at 50.0 µM), 13.5%. Further, the growth inhibition was 24% in experiment [5] (setting [7]); 69% in experiment [5] (setting [8]); 70.9% (active) in experiment [5] (at 50.0 µM); 18% in experiment [6] (setting [7]); 68% in experiment [6] (setting [8]); 58.1% in experiment [6] (at 50.0 µM).
For `N=C(N)Sc1ccc([N+](=O)[O-])cc1Cl`, the growth inhibition was 45% in experiment [1] (setting [7]); 94% (active) in experiment [1] (setting [8]); 85.2% (active) in experiment [1] (at 50.0 µM); 35% in experiment [2] (setting [7]); 96% (active) in experiment [2] (setting [8]); 86.8% (active) in experiment [2] (at 50.0 µM). Also, the growth inhibition is 56% in experiment [3] (setting [7]); 97% (active) in experiment [3] (setting [8]); 90.3% (active) in experiment [3] (at 50.0 µM); 36% in experiment [4] (setting [7]); 89% (active) in experiment [4] (setting [8]); 84.5% (active) in experiment [4] (at 50.0 µM). The growth inhibition was 40% in experiment [5] (setting [7]); 59% in experiment [5] (setting [8]); 86.2% (active) in experiment [5] (at 50.0 µM); 63% in experiment [6] (setting [7]); 96% (active) in experiment [6] (setting [8]); 85.7% (active) in experiment [6] (at 50.0 µM).
